Measured values reported in the supplement of paper PMC11732987, “Enantioselective OTUD7B fragment discovery through chemoproteomics screening and high-throughput optimisation” (Communications Chemistry, 2025).

What was measured:
Assay in all cases: log2 ratio of Biotin-Ahx-Ub-VS probe labelling (fragment/DMSO); higher = less target engagement (more negative = stronger competition), active = hit call of the paper (q ≤ 0.05, log2 ratio ≤ -1)
Conditions in all cases: compound concentration: 200 uM; treatment time: 3 h
ALG13 = biological target: T1, ALG13 (UniProt Q9NP73)
T1 sequence (whole entry): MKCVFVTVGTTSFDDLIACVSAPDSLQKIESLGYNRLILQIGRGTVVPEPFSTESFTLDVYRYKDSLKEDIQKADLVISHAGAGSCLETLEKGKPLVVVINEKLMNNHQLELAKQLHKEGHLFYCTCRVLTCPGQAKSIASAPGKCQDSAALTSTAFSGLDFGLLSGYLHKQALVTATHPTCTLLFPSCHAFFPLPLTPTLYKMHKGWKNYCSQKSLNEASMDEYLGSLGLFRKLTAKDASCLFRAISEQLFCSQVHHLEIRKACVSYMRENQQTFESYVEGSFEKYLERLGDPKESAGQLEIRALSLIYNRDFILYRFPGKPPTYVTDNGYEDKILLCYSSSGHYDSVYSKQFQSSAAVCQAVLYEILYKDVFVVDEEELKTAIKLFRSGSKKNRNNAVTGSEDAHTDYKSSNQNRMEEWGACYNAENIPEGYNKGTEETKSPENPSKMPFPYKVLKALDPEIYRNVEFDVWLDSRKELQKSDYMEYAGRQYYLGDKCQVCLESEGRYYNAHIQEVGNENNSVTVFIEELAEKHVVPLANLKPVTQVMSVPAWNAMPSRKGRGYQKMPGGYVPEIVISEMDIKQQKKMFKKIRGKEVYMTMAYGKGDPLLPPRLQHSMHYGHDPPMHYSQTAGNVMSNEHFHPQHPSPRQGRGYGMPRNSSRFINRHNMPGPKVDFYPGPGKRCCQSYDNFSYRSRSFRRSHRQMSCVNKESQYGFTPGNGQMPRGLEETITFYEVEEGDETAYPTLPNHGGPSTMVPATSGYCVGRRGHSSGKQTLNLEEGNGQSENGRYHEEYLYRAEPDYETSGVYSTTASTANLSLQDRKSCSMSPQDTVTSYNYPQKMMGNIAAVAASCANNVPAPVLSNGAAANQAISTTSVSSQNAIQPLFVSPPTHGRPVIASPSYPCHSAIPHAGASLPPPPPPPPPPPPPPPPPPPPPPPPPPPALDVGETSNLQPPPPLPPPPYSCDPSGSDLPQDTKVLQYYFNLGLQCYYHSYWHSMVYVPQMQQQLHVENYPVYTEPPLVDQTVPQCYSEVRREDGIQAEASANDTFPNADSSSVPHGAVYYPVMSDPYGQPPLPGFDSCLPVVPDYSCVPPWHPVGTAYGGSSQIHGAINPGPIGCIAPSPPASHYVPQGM
In short: (§1)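 The table lists average log2 ratios of fragment over vehicle, from an unpaired t-test on global-median-normalised Spectronaut label-free quantities. Proteins with ≥2 unique peptides were used. Samples were HEK293T lysate (495 µg) treated in triplicate with fragment at 200 µM or vehicle for 3 h, then with Biotin-Ahx-Ub-VS (0.5 µM final) for 1 h, with labelled DUBs NeutrAvidin-enriched and run by diaPASEF LC-MS/MS.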

ATXN3 = ATXN3 (UniProt P54252)
In short: as §1

BAP1 = biological target: T2, BAP1 (UniProt Q92560)
T2 sequence (whole entry): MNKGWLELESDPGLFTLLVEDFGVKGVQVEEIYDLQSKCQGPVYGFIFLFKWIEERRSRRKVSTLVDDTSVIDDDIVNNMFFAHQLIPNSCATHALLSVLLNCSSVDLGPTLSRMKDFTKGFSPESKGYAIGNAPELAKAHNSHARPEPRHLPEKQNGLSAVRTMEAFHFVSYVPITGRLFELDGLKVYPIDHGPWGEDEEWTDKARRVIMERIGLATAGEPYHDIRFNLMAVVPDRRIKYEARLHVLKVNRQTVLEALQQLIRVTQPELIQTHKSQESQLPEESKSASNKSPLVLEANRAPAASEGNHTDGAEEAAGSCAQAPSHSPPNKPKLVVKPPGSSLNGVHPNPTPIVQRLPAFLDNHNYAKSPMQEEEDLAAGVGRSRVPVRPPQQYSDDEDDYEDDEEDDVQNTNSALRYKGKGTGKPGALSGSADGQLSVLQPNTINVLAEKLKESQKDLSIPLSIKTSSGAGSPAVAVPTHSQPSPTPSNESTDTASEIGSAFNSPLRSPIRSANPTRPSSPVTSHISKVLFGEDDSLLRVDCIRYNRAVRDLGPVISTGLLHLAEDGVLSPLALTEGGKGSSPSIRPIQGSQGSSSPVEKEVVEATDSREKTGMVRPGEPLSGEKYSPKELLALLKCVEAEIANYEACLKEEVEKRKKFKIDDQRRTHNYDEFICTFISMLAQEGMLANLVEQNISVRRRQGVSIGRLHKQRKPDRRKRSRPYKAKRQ
In short: as §1

EIF3F = EIF3F (UniProt O00303)
In short: as §1

EIF3H = EIF3H (UniProt O15372)
In short: as §1

FAM105A = biological target: T3, FAM105A (UniProt Q9NUU6)
T3 sequence (whole entry): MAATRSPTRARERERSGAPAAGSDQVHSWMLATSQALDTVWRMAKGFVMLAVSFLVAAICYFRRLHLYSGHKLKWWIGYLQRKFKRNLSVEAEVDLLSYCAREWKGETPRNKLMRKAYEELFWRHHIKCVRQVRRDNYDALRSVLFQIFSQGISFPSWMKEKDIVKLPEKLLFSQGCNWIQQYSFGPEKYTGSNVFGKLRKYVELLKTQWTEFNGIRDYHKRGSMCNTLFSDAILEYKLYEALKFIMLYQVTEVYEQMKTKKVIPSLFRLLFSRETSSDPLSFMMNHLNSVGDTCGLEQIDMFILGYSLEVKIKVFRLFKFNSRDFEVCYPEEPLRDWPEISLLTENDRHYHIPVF
In short: as §1

OTUB1 = OTUB1 (UniProt Q96FW1)
In short: as §1

OTUD4 = biological target: T4, OTUD4 (UniProt Q01804)
T4 sequence (whole entry): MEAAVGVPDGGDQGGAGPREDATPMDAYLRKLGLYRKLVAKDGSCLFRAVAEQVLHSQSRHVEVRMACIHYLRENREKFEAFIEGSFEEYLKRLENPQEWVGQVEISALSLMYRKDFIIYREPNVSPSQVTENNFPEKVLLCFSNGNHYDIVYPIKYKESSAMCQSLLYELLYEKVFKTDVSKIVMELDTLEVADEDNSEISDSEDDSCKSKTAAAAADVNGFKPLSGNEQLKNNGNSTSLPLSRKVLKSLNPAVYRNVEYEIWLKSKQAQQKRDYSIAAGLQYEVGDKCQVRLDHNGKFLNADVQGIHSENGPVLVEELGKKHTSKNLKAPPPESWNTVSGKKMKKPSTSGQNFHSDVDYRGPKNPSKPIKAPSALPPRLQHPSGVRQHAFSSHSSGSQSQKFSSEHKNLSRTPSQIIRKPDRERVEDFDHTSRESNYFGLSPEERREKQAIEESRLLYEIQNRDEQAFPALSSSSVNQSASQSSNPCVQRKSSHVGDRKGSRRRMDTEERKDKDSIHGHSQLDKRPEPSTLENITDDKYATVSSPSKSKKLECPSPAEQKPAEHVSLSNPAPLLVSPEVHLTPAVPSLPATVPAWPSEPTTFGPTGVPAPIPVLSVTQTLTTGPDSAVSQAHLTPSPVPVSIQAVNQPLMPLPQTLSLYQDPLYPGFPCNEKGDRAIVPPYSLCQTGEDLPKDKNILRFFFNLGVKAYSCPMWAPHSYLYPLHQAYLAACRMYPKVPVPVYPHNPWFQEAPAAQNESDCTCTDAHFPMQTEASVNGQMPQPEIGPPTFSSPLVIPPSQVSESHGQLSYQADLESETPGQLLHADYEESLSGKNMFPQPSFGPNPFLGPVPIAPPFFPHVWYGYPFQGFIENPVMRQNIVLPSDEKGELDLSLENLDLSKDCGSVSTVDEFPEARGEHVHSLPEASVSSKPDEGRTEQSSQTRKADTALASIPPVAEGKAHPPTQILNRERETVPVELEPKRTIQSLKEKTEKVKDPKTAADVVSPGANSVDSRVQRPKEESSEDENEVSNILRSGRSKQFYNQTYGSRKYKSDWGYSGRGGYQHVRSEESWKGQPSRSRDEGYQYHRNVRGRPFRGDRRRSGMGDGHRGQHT
In short: as §1

OTUD5 = biological target: T5, OTUD5 (UniProt Q96G74)
T5 sequence (whole entry): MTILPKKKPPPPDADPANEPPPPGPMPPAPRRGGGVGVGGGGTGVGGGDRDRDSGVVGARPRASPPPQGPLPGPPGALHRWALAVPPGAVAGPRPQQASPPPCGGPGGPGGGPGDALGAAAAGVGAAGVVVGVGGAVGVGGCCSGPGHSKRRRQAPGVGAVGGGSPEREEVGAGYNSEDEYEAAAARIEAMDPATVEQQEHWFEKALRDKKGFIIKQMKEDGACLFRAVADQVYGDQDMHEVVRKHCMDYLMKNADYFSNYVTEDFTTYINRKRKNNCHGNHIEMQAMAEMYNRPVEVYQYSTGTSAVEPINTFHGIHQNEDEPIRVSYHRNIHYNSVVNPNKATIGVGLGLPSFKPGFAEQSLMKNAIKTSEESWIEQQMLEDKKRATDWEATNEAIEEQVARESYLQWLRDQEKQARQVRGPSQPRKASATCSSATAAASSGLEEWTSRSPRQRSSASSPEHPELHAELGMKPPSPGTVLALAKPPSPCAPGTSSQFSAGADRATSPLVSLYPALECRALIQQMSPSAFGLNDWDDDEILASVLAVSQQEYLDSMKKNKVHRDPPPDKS
In short: as §1

Measured: log2 ratio of Biotin-Ahx-Ub-VS probe labelling

Chain of ATXN3 (P54252 whole entry): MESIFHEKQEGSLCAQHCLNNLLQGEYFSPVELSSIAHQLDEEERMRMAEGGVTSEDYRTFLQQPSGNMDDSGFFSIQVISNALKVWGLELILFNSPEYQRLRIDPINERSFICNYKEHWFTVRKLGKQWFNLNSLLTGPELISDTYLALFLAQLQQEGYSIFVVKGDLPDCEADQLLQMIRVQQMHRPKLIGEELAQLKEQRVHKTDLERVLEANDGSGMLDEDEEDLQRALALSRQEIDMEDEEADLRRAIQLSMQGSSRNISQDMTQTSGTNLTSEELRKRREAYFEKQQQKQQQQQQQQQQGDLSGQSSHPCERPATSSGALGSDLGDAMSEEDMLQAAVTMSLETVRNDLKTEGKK
Chain of EIF3H (O15372 whole entry): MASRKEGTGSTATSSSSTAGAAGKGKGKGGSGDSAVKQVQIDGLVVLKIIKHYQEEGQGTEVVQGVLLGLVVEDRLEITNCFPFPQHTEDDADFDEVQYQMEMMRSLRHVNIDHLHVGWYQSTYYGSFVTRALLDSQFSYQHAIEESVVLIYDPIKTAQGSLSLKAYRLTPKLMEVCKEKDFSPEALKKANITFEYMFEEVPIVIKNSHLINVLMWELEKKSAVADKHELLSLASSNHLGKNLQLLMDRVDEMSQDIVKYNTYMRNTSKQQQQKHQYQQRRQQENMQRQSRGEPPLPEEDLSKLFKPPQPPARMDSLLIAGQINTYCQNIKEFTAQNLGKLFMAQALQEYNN
Chain of EIF3F (O00303 whole entry): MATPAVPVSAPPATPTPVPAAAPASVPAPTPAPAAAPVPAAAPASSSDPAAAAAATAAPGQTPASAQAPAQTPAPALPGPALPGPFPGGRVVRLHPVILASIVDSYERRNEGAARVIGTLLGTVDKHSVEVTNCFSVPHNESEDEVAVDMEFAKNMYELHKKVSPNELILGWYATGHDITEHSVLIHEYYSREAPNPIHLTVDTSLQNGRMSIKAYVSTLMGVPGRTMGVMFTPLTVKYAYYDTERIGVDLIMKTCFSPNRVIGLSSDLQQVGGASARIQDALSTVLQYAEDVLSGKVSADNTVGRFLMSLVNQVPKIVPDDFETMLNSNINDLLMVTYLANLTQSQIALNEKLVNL
Chain of OTUB1 (Q96FW1 whole entry): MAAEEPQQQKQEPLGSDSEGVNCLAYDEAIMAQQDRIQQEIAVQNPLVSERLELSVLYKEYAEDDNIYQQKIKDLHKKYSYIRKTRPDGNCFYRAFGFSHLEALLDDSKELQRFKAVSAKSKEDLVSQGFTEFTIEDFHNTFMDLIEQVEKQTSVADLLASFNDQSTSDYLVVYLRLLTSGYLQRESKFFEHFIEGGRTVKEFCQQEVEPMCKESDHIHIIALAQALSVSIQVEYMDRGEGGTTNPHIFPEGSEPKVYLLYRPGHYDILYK

O=C(CCl)NC1CCC2(CC1)OCCO2
inactive: ALG13 0.0856 | ATXN3 -0.347 | BAP1 -0.944 | EIF3F -0.268 | EIF3H 0.0155 | FAM105A 0.137 | OTUB1 -0.114 | OTUD4 -0.376 | OTUD5 -0.414
